In PubChem BioAssay (NCI) one finds growth data, which are given here for eight compounds.

Compounds without any hit were thinned out: in the full panel of roughly 83,000, 20% have a hit.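 Step 1: grow cells in 96-well plates. Step 2: add test compound at a single concentration. Step 3: incubate 48 h. Step 4: record percent growth.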 A number with no mark means an inactive call. Activity calls are given as the source filed them. How the source made its calls: active means growth percent below 10; inactive means the rest.

Test systems include HCT-15 colon; HT29 colon; SNB-75 CNS; SNB-19 CNS; U251 CNS; PC-3 prostate; SK-MEL-5 melanoma; UACC-62 melanoma; LOX IMVI melanoma; SK-MEL-28 melanoma; SK-MEL-2 melanoma; EKVX NSCLC; SN12C renal; UO-31 renal; ACHN renal; CAKI-1 renal; A498 renal; CCRF-CEM leukemia; MOLT-4 leukemia; TK-10 renal.
What all share (assay): NCI-60 one-dose screen, 48 h (100 = growth as untreated, 0 = no growth, -100 = all killed)
What all share (settings): 10 µM unless noted

In the case of `N#CSCC1CC(O)(c2ccccc2)C(c2ccccc2)C(c2ccc(Cl)cc2)O1` (stereo unspecified), the growth is -64.6% (active) with HCT-15 colon; 1.18% (active) in the experiment on HT29 colon; 37.5% with SNB-75 CNS; 36.6% in the experiment with SNB-19 CNS; -31.1% (active) in the experiment on U251 CNS; -6.02% (active) in the experiment with PC-3 prostate. The growth is -87.4% (active) in the experiment on SK-MEL-5 melanoma; -90.5% (active) in the experiment on UACC-62 melanoma; -97.4% (active) in the experiment with LOX IMVI melanoma; -84% (active) in the experiment on SK-MEL-28 melanoma; -42.7% (active) with SK-MEL-2 melanoma; -40% (active) in the experiment on EKVX NSCLC. Besides, the growth is -91.9% (active) in the experiment on SN12C renal; -93.1% (active) with UO-31 renal; -71.6% (active) with ACHN renal; -67.1% (active) with CAKI-1 renal; 6.8% (active) in the experiment with A498 renal; 10.2% with CCRF-CEM leukemia. In the experiment with MOLT-4 leukemia, the growth was -10% (active).

Regarding `COc1ccc(-c2ccc(O)c(C(=O)/C=C/c3cc(OC)c(OC)c(OC)c3)c2)cc1`, the growth in the experiment on HCT-15 colon is 76.6%; with HT29 colon it was 75%; in the experiment on SNB-75 CNS, 96.9%; with SNB-19 CNS, 99.4%; in the experiment with U251 CNS, 78%; in the experiment with PC-3 prostate it was 61.8%. The growth is 71.7% in the experiment on SK-MEL-5 melanoma; 67.1% with UACC-62 melanoma; 62.5% in the experiment with LOX IMVI melanoma; 104% in the experiment on SK-MEL-28 melanoma; 84.4% in the experiment with SK-MEL-2 melanoma; 79.8% with EKVX NSCLC. The growth with SN12C renal is 94.6%; with UO-31 renal, 59.7%; with TK-10 renal, 103%; in the experiment on CAKI-1 renal it was 86.5%; with A498 renal, 124%; in the experiment with CCRF-CEM leukemia, 24.2%. In addition, the growth with MOLT-4 leukemia was 34.3%.

As for `O=C(Nc1ccccc1)c1cc(-n2cnc([N+](=O)[O-])c2)cc(-n2cnc([N+](=O)[O-])c2)n1`, the growth with HCT-15 colon was 114%; with HT29 colon, 107%; with SNB-75 CNS, 98.9%; in the experiment on SNB-19 CNS, 106%; with U251 CNS, 101%; in the experiment with PC-3 prostate, 88.8%. In addition, the growth in the experiment with SK-MEL-5 melanoma is 95.6%; in the experiment with UACC-62 melanoma, 103%; in the experiment with LOX IMVI melanoma it was 94.2%; in the experiment with SK-MEL-28 melanoma, 122%; in the experiment on SK-MEL-2 melanoma, 103%; in the experiment on EKVX NSCLC, 107%. In addition, the growth in the experiment with SN12C renal is 103%; with UO-31 renal it was 92.3%; in the experiment on TK-10 renal, 112%; with ACHN renal, 100%; in the experiment with CCRF-CEM leukemia, 89.3%; with MOLT-4 leukemia, 94.2%.

As to `O=C1CSC(c2ccccc2O)N1c1nnc(Cn2ccnc2)o1` (stereo unspecified), the growth with HCT-15 colon was 28.8%; in the experiment with HT29 colon, 86.2%; with SNB-75 CNS, 74.9%; in the experiment on SNB-19 CNS it was 86.3%; with U251 CNS it was 66.6%; in the experiment on PC-3 prostate it was 64.6%. The growth in the experiment on SK-MEL-5 melanoma is 55.1%; with UACC-62 melanoma, 77.4%; with LOX IMVI melanoma, 56%; in the experiment with SK-MEL-28 melanoma, 74.8%; in the experiment with SK-MEL-2 melanoma, 90.3%; with EKVX NSCLC, 81.5%. The growth was 66.1% with SN12C renal; 32.9% with UO-31 renal; 53.6% in the experiment on ACHN renal; -37.5% (active) in the experiment with CAKI-1 renal; 99.5% in the experiment on A498 renal; 34% in the experiment with CCRF-CEM leukemia. Moreover, in the experiment on MOLT-4 leukemia, the growth is 48.6%.

For `NS(=O)(=O)c1cc(C2(O)NC(=O)c3ccccc32)ccc1Cl` (stereo unspecified), the growth in the experiment with HCT-15 colon was 104%; with HT29 colon, 98.4%; in the experiment with SNB-75 CNS it was 91.4%; in the experiment on SNB-19 CNS it was 104%; with U251 CNS, 103%; with PC-3 prostate, 91.7%. Also, the growth was 115% with SK-MEL-5 melanoma; 103% in the experiment on UACC-62 melanoma; 98.8% in the experiment on LOX IMVI melanoma; 116% in the experiment with SK-MEL-28 melanoma; 113% in the experiment on SK-MEL-2 melanoma; 108% in the experiment on EKVX NSCLC. In addition, the growth in the experiment on SN12C renal is 101%; in the experiment with UO-31 renal, 76.4%; in the experiment with ACHN renal, 90.7%; with CAKI-1 renal it was 93.9%; with A498 renal, 129%; in the experiment on CCRF-CEM leukemia it was 98.9%. Moreover, the growth with MOLT-4 leukemia was 93.6%.

`CCC(C)C1NC(=O)C(CCNCS(=O)(=O)O)NC(=O)C(NC(=O)C(CCNCS(=O)(=O)O)NC(=O)C(NC(=O)C(CCNCS(=O)(=O)O)NC(=O)CCCCC(C)C)C(C)O)CCNC(=O)C(C(C)O)NC(=O)C(CCNCS(=O)(=O)O)NC(=O)C(CCNCS(=O)(=O)O)NC(=O)C(C(C)CC)NC1=O` (stereo unspecified): the growth with HCT-15 colon was 99.6%; in the experiment on HT29 colon, 17.3%; with SNB-75 CNS it was 48.5%; in the experiment on SNB-19 CNS, 54.9%; in the experiment with U251 CNS, 33.3%; in the experiment on PC-3 prostate, 61.6%. Besides, the growth in the experiment with SK-MEL-5 melanoma is 4.4% (active); in the experiment with UACC-62 melanoma it was 47.5%; with LOX IMVI melanoma, 48.8%; in the experiment with SK-MEL-28 melanoma, 49.8%; in the experiment on SK-MEL-2 melanoma, 39.9%; with EKVX NSCLC, 83.7%. For the same compound, the growth was 63.6% with SN12C renal; 75% with UO-31 renal; 94.5% with ACHN renal; 99.4% in the experiment on CAKI-1 renal; 88.8% in the experiment on A498 renal; 20.7% in the experiment on CCRF-CEM leukemia. The growth in the experiment with MOLT-4 leukemia was 66.4%.

Turning to `CCCCCCCCCCN1CCC(N2CCCCC2)CC1`, the growth is -5.57% (active) in the experiment with HCT-15 colon; -38.9% (active) in the experiment with HT29 colon; -47.8% (active) in the experiment on SNB-75 CNS; 28.2% with SNB-19 CNS; 4.67% (active) with U251 CNS; 16% in the experiment with PC-3 prostate. The growth in the experiment with SK-MEL-5 melanoma was -96.9% (active); in the experiment on UACC-62 melanoma it was -79.7% (active); in the experiment on LOX IMVI melanoma it was -72.8% (active); in the experiment with SK-MEL-28 melanoma it was -29.1% (active); with SK-MEL-2 melanoma it was -19.9% (active); with EKVX NSCLC it was 37.4%. In addition, the growth with SN12C renal was 45.4%; in the experiment with UO-31 renal, -86.7% (active); in the experiment on TK-10 renal, 25.2%; in the experiment with ACHN renal, 38.2%; with A498 renal, 74.2%; in the experiment on CCRF-CEM leukemia, 6.95% (active). Also, the growth in the experiment on MOLT-4 leukemia is -26% (active).

In the case of `CSc1nc2nc3c(c(-c4ccc(C)cc4)c2c(=O)[nH]1)CN(C)C/C3=C\c1ccc(C)cc1`, the growth in the experiment on HCT-15 colon was 116%; in the experiment on HT29 colon, 103%; in the experiment on SNB-75 CNS it was 93%; with SNB-19 CNS, 97.3%; in the experiment on U251 CNS it was 91.2%; in the experiment on PC-3 prostate, 98.5%. Also, the growth with SK-MEL-5 melanoma is 77.1%; in the experiment on UACC-62 melanoma it was 93.8%; in the experiment on LOX IMVI melanoma, 90%; in the experiment on SK-MEL-28 melanoma, 111%; with SK-MEL-2 melanoma, 112%; in the experiment with EKVX NSCLC, 83.5%. For the same compound, the growth in the experiment on SN12C renal was 102%; in the experiment with UO-31 renal, 86.1%; in the experiment on ACHN renal it was 94.9%; in the experiment on CAKI-1 renal it was 93.7%; in the experiment on A498 renal, 85.6%; in the experiment with CCRF-CEM leukemia, 85.2%. In addition, in the experiment with MOLT-4 leukemia, the growth was 87.2%.
